Here are results for ten compounds from PubChem BioAssay (NCI).

Test systems include NCI-H23 lung; NCI-H226 lung; NCI-H322M lung; HOP-62 NSCLC; NCI-H460 lung; HOP-92 NSCLC; NCI-H522 lung; A549/ATCC NSCLC; 786-0 renal; COLO 205 colon; DU-145 prostate; K-562 leukemia; MALME-3M melanoma; MDA-MB-231 breast; RXF 393 renal; SF-268 CNS; SF-295 CNS; SF-539 CNS; UACC-257 melanoma; M14 melanoma.
What all share (test): NCI-60 one-dose screen, 48 h (100 = growth as untreated, 0 = no growth, -100 = all killed)
What all share (conditions): 10 µM unless noted

Values joined by “and” are separate entries in the source; they are usually repeats but may differ in a detail not shown here. Equal entries are not always repeated. The panel holds about 83,000 compounds, 20% with a hit somewhere; the sample as a whole holds those more often.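 Testing used 96-well plates and a 48-hour single-concentration exposure. Example: -40 means 40% of the starting cells died.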 Unmarked numbers belong to inactive results. Active and inactive are the calls of the source. How the source made its calls: active means growth percent below 10; inactive means the rest.

Turning to `Nc1nc2c(s1)CCc1cn(S(=O)(=O)c3ccccc3)cc1-2`, the growth was 94.5% and 104% in the experiment on NCI-H23 lung; 82.9% in the experiment with NCI-H226 lung; 93.7% and 114% with NCI-H322M lung; 91.5% and 112% in the experiment on HOP-62 NSCLC; 95.1% and 101% in the experiment with NCI-H460 lung; 63.3% with HOP-92 NSCLC. Besides, the growth with NCI-H522 lung is 82.4% and 92.9%; in the experiment with A549/ATCC NSCLC, 78.5% and 101%; in the experiment on 786-0 renal it was 92.7% and 104%; with COLO 205 colon, 106% and 108%; in the experiment on DU-145 prostate, 100% and 114%; in the experiment with K-562 leukemia, 88.6% and 88.2%. Also, the growth is 107% and 98% with MALME-3M melanoma; 80.5% and 112% in the experiment with MDA-MB-231 breast; 100% and 110% in the experiment on RXF 393 renal; 80.6% and 97.7% with SF-268 CNS; 94.6% and 106% with SF-295 CNS; 90.9% and 97.8% with SF-539 CNS. Further, the growth is 86.6% and 112% with UACC-257 melanoma; 90.4% and 101% in the experiment on M14 melanoma.

With `COc1cc(/C=C(/c2ccccc2)[N+](=O)[O-])c(OC)c2c1OCO2`, the growth in the experiment with NCI-H23 lung is -34.7% (active); in the experiment with NCI-H226 lung, 24.8%; in the experiment with NCI-H322M lung, 3.33% (active); in the experiment on HOP-62 NSCLC, -19.6% (active); in the experiment on NCI-H460 lung it was -16.1% (active); in the experiment on HOP-92 NSCLC, -49.2% (active). Besides, the growth was -62.8% (active) in the experiment on NCI-H522 lung; 5.75% (active) in the experiment with A549/ATCC NSCLC; -98% (active) in the experiment with 786-0 renal; -53.1% (active) in the experiment on COLO 205 colon; -87.4% (active) in the experiment with DU-145 prostate; 0.225% (active) in the experiment on K-562 leukemia. The growth in the experiment on MALME-3M melanoma is -49.6% (active); with MDA-MB-231 breast, -47.9% (active); in the experiment with RXF 393 renal, -79.8% (active); in the experiment with SF-268 CNS it was 21.1%; with SF-295 CNS, 28.8%; in the experiment on SF-539 CNS it was -90.5% (active). The values for the growth in the experiment on UACC-257 melanoma and with M14 melanoma were 17.3% and 11.9%, respectively.

As for `CCCCC(NC(=O)CN1C(=O)/C(=C/C(C)=C/c2ccccc2)SC1=S)C(=O)O` (stereo not given), the growth in the experiment with NCI-H23 lung was 94.8%; in the experiment on NCI-H226 lung, 93.9%; with NCI-H322M lung, 103%; in the experiment on HOP-62 NSCLC it was 93%; in the experiment on NCI-H460 lung, 102%; in the experiment on HOP-92 NSCLC it was 62.8%. Moreover, the growth in the experiment on NCI-H522 lung was 93.8%; with A549/ATCC NSCLC, 98.5%; in the experiment with 786-0 renal it was 104%; in the experiment with COLO 205 colon, 119%; in the experiment with DU-145 prostate, 111%; with K-562 leukemia it was 107%. In addition, the growth with MALME-3M melanoma is 91.8%; in the experiment on MDA-MB-231 breast, 92.7%; in the experiment on RXF 393 renal, 105%; in the experiment on SF-268 CNS it was 100%; in the experiment on SF-295 CNS, 95%; with SF-539 CNS it was 101%. The growth is 104% in the experiment on UACC-257 melanoma and 96.6% with M14 melanoma.

`Cc1ccc(Cc2cnc(NC(=O)c3cc(C)oc3C)s2)cc1`: the growth in the experiment on NCI-H23 lung is 76.1%; with NCI-H226 lung, 90.4%; with NCI-H322M lung, 70.8%; in the experiment on HOP-62 NSCLC it was 86%; in the experiment with NCI-H460 lung, 31.3%; in the experiment on HOP-92 NSCLC, 79.1%. Moreover, the growth in the experiment on NCI-H522 lung is 57.3%; in the experiment on A549/ATCC NSCLC it was 55%; in the experiment with 786-0 renal, 76.8%; in the experiment on COLO 205 colon, 115%; in the experiment on DU-145 prostate it was 75.6%; in the experiment with K-562 leukemia, 29.5%. The growth in the experiment on MALME-3M melanoma is 85.2%; in the experiment with MDA-MB-231 breast it was 79.6%; with RXF 393 renal, 58.7%; in the experiment on SF-268 CNS, 67.8%; in the experiment with SF-295 CNS, 66.6%; in the experiment with SF-539 CNS, 76.8%. The growth in the experiment on UACC-257 melanoma is 94.2%; in the experiment with M14 melanoma, 70.8%.

For `C=C(CNCCO)[C@@H]1CC[C@]2(CO)CC[C@]3(C)[C@H](CC[C@@H]4[C@@]5(C)CCC(NCCc6ccc(O)cc6)C(C)(C)[C@@H]5CC[C@]43C)[C@@H]12` (stereo not given in full), the growth was -63% (active) with NCI-H23 lung; -47.6% (active) with NCI-H226 lung; -41% (active) with NCI-H322M lung; -84.4% (active) in the experiment with HOP-62 NSCLC; -80.4% (active) in the experiment with NCI-H460 lung; -66.1% (active) in the experiment with HOP-92 NSCLC. Further, the growth was -79.5% (active) with NCI-H522 lung; -71.3% (active) in the experiment with A549/ATCC NSCLC; -92.8% (active) with 786-0 renal; -84.4% (active) in the experiment with COLO 205 colon; -84.1% (active) with DU-145 prostate; -57.3% (active) in the experiment on K-562 leukemia. In addition, the growth with MALME-3M melanoma is -86.8% (active); in the experiment on MDA-MB-231 breast it was -80% (active); in the experiment with RXF 393 renal it was -85.7% (active); in the experiment with SF-268 CNS, -74.8% (active); in the experiment with SF-295 CNS, -85.4% (active); with SF-539 CNS, -93.6% (active). Further, the results for the growth in the experiment with UACC-257 melanoma and with M14 melanoma were -86.3% (active) and -91.6% (active), respectively.

As to `Cc1ccc(C(=O)c2ccc(CC(=O)N=Nc3c(O)[nH]c4ccc(OC(F)(F)F)cc34)n2C)cc1`, the growth with NCI-H23 lung was 90%; with NCI-H226 lung it was 91%; in the experiment with NCI-H322M lung, 96.7%; with HOP-62 NSCLC, 93.3%; with NCI-H460 lung, 103%; with HOP-92 NSCLC, 116%. Besides, the growth in the experiment with NCI-H522 lung is 85.6%; in the experiment on A549/ATCC NSCLC it was 86%; in the experiment on 786-0 renal, 101%; in the experiment with COLO 205 colon, 110%; with DU-145 prostate, 102%; with K-562 leukemia, 92.5%. Besides, the growth was 126% in the experiment on MALME-3M melanoma; 92.4% with MDA-MB-231 breast; 104% with RXF 393 renal; 93.2% with SF-268 CNS; 101% in the experiment on SF-295 CNS; 102% in the experiment with SF-539 CNS. Further, the growth was 102% in the experiment with UACC-257 melanoma and 97.6% with M14 melanoma.

As for `O=[N+]([O-])c1ccc2[nH]c3nccc(NCc4cccc(Cl)c4)c3c2c1`, the growth was 82.3% in the experiment on NCI-H23 lung; 83.9% with NCI-H226 lung; 77.8% with NCI-H322M lung; 10.8% with HOP-62 NSCLC; 26.8% in the experiment with NCI-H460 lung; 92.5% in the experiment with HOP-92 NSCLC. Further, the growth in the experiment with NCI-H522 lung is 50.3%; in the experiment with A549/ATCC NSCLC, 58.8%; in the experiment on 786-0 renal, 76.4%; in the experiment with COLO 205 colon, 68.1%; in the experiment on DU-145 prostate, 64.6%; in the experiment on K-562 leukemia, 79.4%. Also, the growth in the experiment with MALME-3M melanoma was 46.4%; with MDA-MB-231 breast it was 80.2%; with RXF 393 renal, 66.4%; with SF-268 CNS it was 46.1%; with SF-295 CNS, 67.3%; in the experiment on SF-539 CNS it was 71.1%. In addition, the growth with UACC-257 melanoma was 85.5%; in the experiment on M14 melanoma it was 83.4%.

In the case of `Nc1nc(N)c2c(n1)NC(c1cccc(Nc3ccnc4cc(C(F)(F)F)ccc34)c1)CC(c1ccc(F)cc1)=N2` (stereo not given), the growth in the experiment on NCI-H23 lung was 70.4%; in the experiment with NCI-H226 lung, 80%; with NCI-H322M lung, 86.4%; with HOP-62 NSCLC it was 48.7%; in the experiment with NCI-H460 lung, 18%; with HOP-92 NSCLC, 31.6%. The growth in the experiment with NCI-H522 lung is 48.2%; in the experiment with A549/ATCC NSCLC it was 40.1%; with 786-0 renal it was 60.4%; in the experiment with COLO 205 colon, 29.1%; with DU-145 prostate, 63.8%; in the experiment on K-562 leukemia, 9.19% (active). Also, the growth in the experiment with MALME-3M melanoma is 53.2%; in the experiment with MDA-MB-231 breast it was 44.8%; in the experiment on RXF 393 renal, 42.8%; in the experiment with SF-268 CNS it was 52.2%; in the experiment with SF-295 CNS it was 49.2%; with SF-539 CNS it was 73.8%. The figures for the growth in the experiment with UACC-257 melanoma and in the experiment on M14 melanoma were 74.8% and 27.7%, respectively.

Take `O=C(c1cccc(Br)c1)N1CCN(c2ccnc3cc(Cl)ccc23)CC1`: the growth was 79.7% in the experiment with NCI-H23 lung; 87.3% with NCI-H226 lung; 92% in the experiment with NCI-H322M lung; 95.3% with HOP-62 NSCLC; 100% in the experiment on NCI-H460 lung; 78.7% in the experiment with HOP-92 NSCLC. Besides, the growth in the experiment on NCI-H522 lung is 45.1%; in the experiment on A549/ATCC NSCLC it was 73.8%; in the experiment with 786-0 renal it was 71.9%; in the experiment with COLO 205 colon it was 93.7%; with DU-145 prostate, 93.3%; in the experiment with K-562 leukemia, 68.1%. The growth with MALME-3M melanoma is 94.3%; in the experiment on MDA-MB-231 breast it was 91.7%; in the experiment with RXF 393 renal, 87%; in the experiment with SF-268 CNS it was 91.5%; in the experiment with SF-295 CNS, 87%; in the experiment with SF-539 CNS it was 96.9%. The growth was 85.8% in the experiment on UACC-257 melanoma and 98.6% in the experiment on M14 melanoma.

For the compound `Cc1nc2sc(C(=O)Nc3cccc(Cl)c3C)c(N)c2cc1C(O)c1ccccc1` (stereo not given), the growth is 19.8% in the experiment on NCI-H23 lung; 43.5% with NCI-H226 lung; 49.8% with NCI-H322M lung; 33.6% in the experiment on HOP-62 NSCLC; 3.15% (active) in the experiment with NCI-H460 lung; 30% in the experiment with HOP-92 NSCLC. Moreover, the growth in the experiment on NCI-H522 lung was 4.83% (active); in the experiment with A549/ATCC NSCLC, 16.2%; in the experiment on 786-0 renal, 16.5%; with COLO 205 colon it was -0.762% (active); with DU-145 prostate, 10.7%; with K-562 leukemia, 6.05% (active). For the same compound, the growth is 50.2% in the experiment on MALME-3M melanoma; 15.3% with MDA-MB-231 breast; 46.2% in the experiment with RXF 393 renal; 24% in the experiment with SF-268 CNS; 26.9% with SF-295 CNS; 0.0688% (active) in the experiment with SF-539 CNS. For the same compound, the growth in the experiment with UACC-257 melanoma was 57%; with M14 melanoma it was 7.42% (active).
